Assay [1] is described as follows: Quantitative High-Throughput drug screen in 47 multiple myeloma cell lines against the NCATS MIPE library collection: PCM6_Riken cell viability assay (AID 1919870). Also: nearly all actives have a fitted effect of over 30% in size. Also: potency is read from the fitted curve at half-maximal effect. The settings on record: CellTiter-Glo ATP, 48 h; series mostly up to 45.8 µM. Put shortly: (§1)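 ATP-based CellTiter-Glo luminescence after 48 h drug exposure (37 °C, 5% CO2) of 500 myeloma cells per well. DMSO-only wells set 100% viability, media-only wells 0%; MIPE 4.0 library added by pin tool.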
Background: Cellular ATP, detected with luciferase, serves as a proxy for viable cell number.

Assay [2] is described as follows: Quantitative High-Throughput drug screen in 47 multiple myeloma cell lines against the NCATS MIPE library collection: RPMI8226_ATCC cell viability assay (AID 1919871). Also: nearly all actives have a fitted effect of over 30% in size. Also: potency is read from the fitted curve at half-maximal effect. The settings on record: RPMI8226 myeloma viability, CellTiter-Glo ATP luminescence, 48 h; series mostly up to 45.8 µM. Put shortly: as §1
Assay [3] in a line: Quantitative High-Throughput drug screen in 47 multiple myeloma cell lines against the NCATS MIPE library collection: KMS11_JCRBsus cell viability assay (AID 1919873). Also: nearly all actives have a fitted effect of over 50% in size. Also: potency is read from the fitted curve at half-maximal effect. The settings on record: KMS11 myeloma viability, CellTiter-Glo ATP luminescence, 48 h; series mostly up to 45.8 µM. Put shortly: as §1
Assay [4] can be described thus: qHTS drug screen for cell cycle checkpoint inhibitors in PARPi-resistant BRCA-mutant ovarian cancer cell lines. (AID 1963452; calls by dose curve). The settings on record: PEO1/OlaR viability, CellTiter-Glo luminescence, 96 h, stronger effect = lower value. Summed up:
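PEO1, PEO4 and PEO1/OlaR ovarian cancer cells, 600 per well, exposed 96 h at 37C to a dilution series. Viability read by CellTiter-Glo luminescence, normalized to DMSO and empty wells; activity summarized as Z-AUC.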
A general note: In qHTS, concentration-response curves come from the screen itself.

Assay [5] deals with 3D7. As to the kind of experiment: qHTS profiling for inhibitors of Plasmodium falciparum proliferation (AID 504749). Also: nearly all actives have a fitted effect of over 60% in size. Also: potency is read from the fitted curve at half-maximal effect.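 As to activity, negative = inhibition: 0% = DMSO vehicle and full inhibition = artemisinin control.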 The settings on record: P. falciparum in erythrocytes, SYBR Green DNA, 72 h; series mostly up to 28.7 µM. Put shortly: (§2)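 SYBR Green fluorescence of parasite DNA, read after lysis and overnight dark incubation, measured growth over 72 h in erythrocyte culture at 0.3% parasitemia and 2.5% hematocrit. Data normalised to DMSO and 0.29 uM artemisinin, with plate-drift correction.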

Assay [6] has as its system AA1029. The description is as above. The settings on record: P. falciparum in erythrocytes, SYBR Green DNA, 72 h; series mostly up to 28.7 µM. Summed up:
as §2

For assay [7], the system named is AS120. The assay is described as above. The settings on record: P. falciparum in erythrocytes, SYBR Green DNA, 72 h; series mostly up to 28.7 µM. Put shortly: as §2
Assay [8] has as its system ATS189. The assay is described as above. The settings on record: P. falciparum in erythrocytes, SYBR Green DNA, 72 h; series mostly up to 28.7 µM. Summed up: as §2
In assay [9] the test system is ATS95. Described as above. The settings on record: P. falciparum in erythrocytes, SYBR Green DNA, 72 h; series mostly up to 28.7 µM. Summed up:
as §2

The test system of assay [10] is C2A. The assay is described as above. The settings on record: P. falciparum in erythrocytes, SYBR Green DNA, 72 h; series mostly up to 28.7 µM. Summed up:
as §2

Experiment in assay [11]: as above
The settings on record: P. falciparum in erythrocytes, SYBR Green DNA, 72 h. Put shortly: as §2

In assay [12] the test system is 7G8. The assay is described as above. The settings on record: P. falciparum in erythrocytes, SYBR Green DNA, 72 h; series mostly up to 28.7 µM. Summed up: as §2
Assay [13] is described as follows: Quantitative High-Throughput drug screen in 47 multiple myeloma cell lines against the NCATS MIPE library collection: OPM2_DSMZ cell viability assay (AID 1919872). Also: nearly all actives have a fitted effect of over 30% in size. The settings on record: OPM2 myeloma viability, CellTiter-Glo ATP luminescence, 48 h; series mostly up to 45.8 µM. Summed up:
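CellTiter-Glo ATP luminescence gave viability after 48 h compound treatment at 37C of 500 multiple myeloma cells per well. Normalisation used DMSO-only wells as 100% and media-only wells as 0% viability; primary qHTS of approved and investigational drugs.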

Assay [14] can be described thus: Quantitative High-Throughput drug screen in 47 multiple myeloma cell lines against the NCATS MIPE library collection: KMS28BM_JCRB cell viability assay (AID 1919874). Also: nearly all actives have a fitted effect of over 35% in size. The settings on record: CellTiter-Glo ATP, 48 h; series mostly up to 45.8 µM. Put shortly: as §1
Assay [15] in a line: qHTS for identification of novel therapeutic agents for treatment of microphthalmiaassociated transcription factor (MiT) renal cell carcinoma (RCC) (AID 1963991). The settings on record: CellTiter-Glo, 48 h, stronger effect = lower value. Summed up: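 Three TFE3-fusion RCC cell lines (UOK109, UOK124, UOK145), 500 cells/well, were exposed to the 1912-compound MIPE 4.0 library for 48 hours at 37 C. Viability was read by CellTiter-Glo luminescence, normalised to DMSO (100%) and empty wells (0%), with 11-concentration curve fits.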

The mark [16] stands for this setting: measured here: PEO1 parental Z-AUC.
Setting [17] is: at 28.7 µM (top of the series), parasite line A.
The mark [18] stands for this setting: at 28.7 µM (top of the series), parasite line B.
Where [19] appears, read: TFE3-RCC UOK109 viability, measured here: UOK109 Z-AUC.
Setting [20] is: TFE3-RCC viability, measured here: UOK124 Z-AUC.
Where [21] appears, read: TFE3-RCC viability, measured here: UOK145 Z-AUC.

SMILES strings stand for the structures. Records with an inconclusive call do not appear. Active and inactive are the calls of the source. Unless noted, calls follow the shape of the dose curve; as a rule, active = well fitted curve in the direction sought with a large enough effect; inconclusive = small, poorly fitted or top-dose-only effect, or another doubt; inactive = no such curve, though single readings can be large; an effect the other way counts as inactive or inconclusive.

`C[C@](O)(CS(=O)(=O)c1ccc(F)cc1)C(=O)Nc1ccc(C#N)c(C(F)(F)F)c1`: the Potency in assay [1] is 0.662 µM (active). Further, the Potency result in [2], in [3], in [5], in [6], in [7] and in assay [8] was “inactive” each time. In addition, the Potency entry in assay [9] and in assay [10] was “inactive” each time. The Z-AUC in assay [4] is 0.83 (inactive); in assay [4] (setting [16]) it was 0.549; in [4] (measured here: PEO4 Z-AUC), 0.67.
With `COP(=S)(OC)SCN1C(=O)c2ccccc2C1=O`, the activity, negative = inhibition in [11] (setting [17]) is 6.4% (inactive); in [11] (setting [18]) it was 1.71% (inactive). Besides, the Potency entry in assay [5], in assay [12], in assay [6], in [7], in [8] and in [9] was “inactive” each time. In addition, the Potency entry in [10] was “inactive”.
As for `Clc1ccc2c(c1)C(c1ccccc1)=NCc1nncn1-2`, the activity, negative = inhibition in assay [11] (setting [17]) is -1.68% (inactive); in [11] (setting [18]) it was 10.3% (inactive). The Potency result in assay [5], in assay [12], in assay [6], in assay [7], in [8] and in [9] was “inactive” throughout. Besides, the Potency result in assay [10] is “inactive”.
As for `C[C@]12CCC(=O)C=C1CC[C@@H]1[C@H]3CC[C@](C)(O)[C@@]3(C)CC[C@@H]12`, the Potency was 38.2 µM (active) in [2] and 42.9 µM (active) in assay [3].
As for `C[C@]12CC[C@@H]3c4ccc(OC(=O)N(CCCl)CCCl)cc4CC[C@H]3[C@@H]1CC[C@@H]2OP(=O)(O)O`, the Potency result in assay [1], in assay [2] and in assay [3] was “inactive” each time. Moreover, the outcome in assay [13] and in [14] was inactive. Besides, the Z-AUC in assay [4] is 0.291 (inactive); in assay [4] (setting [16]), 1.75; in assay [4] (measured here: PEO4 Z-AUC) it was 1.95.
Turning to `Nc1nc(N)nc(NC2CC2)n1`, the activity, negative = inhibition in assay [11] (setting [17]) was -13.5% (inactive); in [11] (setting [18]), 1.17% (inactive). The Potency result in [5], in assay [12], in assay [6], in assay [7], in assay [8] and in assay [9] was “inactive” each time. Also, the Potency entry in assay [10] was “inactive”.
As to `C[C@]12Cc3cn[nH]c3C[C@@H]1CC[C@@H]1[C@@H]2CC[C@@]2(C)[C@H]1CC[C@]2(C)O`, the Z-AUC is 1.25 (inactive) in assay [4], 0.915 in assay [4] (setting [16]) and 1.64 in assay [4] (measured here: PEO4 Z-AUC).
Turning to `CCC1(CC)C(=O)C=CNC1=O`, the figures for the activity, negative = inhibition in assay [11] (setting [17]) and in [11] (setting [18]) were 10.7% (inactive) and 6.45% (inactive), respectively. Further, the Potency entry in [5], in [12], in [6], in assay [7], in assay [8] and in assay [9] was “inactive” throughout. Moreover, the Potency result in [10] was “inactive”.
As to `CNC(C)(C)Cc1ccccc1`, the activity, negative = inhibition in [11] (at 12.8 µM (top of the series), parasite line A) was 5.96% (inactive); in assay [11] (at 12.8 µM (top of the series), parasite line B), 5.61% (inactive). Besides, the Potency entry in [5], in assay [12], in [6], in assay [7], in assay [8] and in assay [9] was “inactive” each time. The Potency entry in assay [10] is “inactive”.
For the molecule `CC(NC(C)(C)C)C(=O)c1cccc(Cl)c1` (stereo not drawn), in assay [1], the Potency entry is “inactive”. In addition, the Potency in assay [2] is 20.9 µM (active). The molecule was classed as inactive in [13] and in assay [14]. Further, the values for the Z-AUC in assay [4], in assay [4] (setting [16]) and in assay [4] (measured here: PEO4 Z-AUC) were -0.176 (inactive), 0.0369 and 1.02, respectively. For the same molecule, the z-score in assay [15] (setting [19]) worked out at 0.679; in assay [15] (setting [20]), 0.615; in [15] (setting [21]), 0.622.
Regarding `O=c1[nH]oc2c1CCNC2`, the activity, negative = inhibition in [11] (setting [17]) was 3.02% (inactive); in assay [11] (setting [18]), 15.3% (inactive). Also, the Potency entry in [5], in [12], in assay [6], in assay [7], in assay [8] and in assay [9] was “inactive” throughout. The Potency entry in [10] was “inactive”.
As to `C[C@]12CCC(=O)C=C1CC[C@@H]1[C@@H]2CC[C@]2(C)C(=O)CC[C@@H]12`, the activity, negative = inhibition is -9.45% (inactive) in [11] (setting [17]) and 3.53% (inactive) in [11] (setting [18]). The Potency result in assay [5], in assay [12], in [6], in assay [7], in [8] and in assay [9] was “inactive” each time. The Potency result in [10] is “inactive”.
On to `COC1CC(=C(c2cccs2)c2cccs2)C[N+](C)(C)C1` (stereo not drawn), for which the Potency in [11] (parasite line A) was 3.98 µM (active); in assay [11] (parasite line B), 4.47 µM (active); in assay [5], 11.2 µM (active); in [12] it was 10 µM (active); in assay [6] it was 12.6 µM (active); in assay [7], 15.8 µM (active). In assay [8], the Potency is 8.91 µM (active).
Turning to `CC(C)c1cccc(C(C)C)c1O`, the Potency entry in assay [1], in assay [2], in assay [3], in assay [5], in assay [12] and in [6] was “inactive” in each case. The Potency entry in [7], in [8], in [9] and in assay [10] was “inactive” each time. The molecule was called inactive in assay [13] and in [14]. The values for the Z-AUC in [4], in assay [4] (setting [16]) and in assay [4] (measured here: PEO4 Z-AUC) were 0.183 (inactive), 0.696 and 0.584, respectively. The results for the z-score in [15] (setting [19]), in assay [15] (setting [20]) and in assay [15] (setting [21]) were -1.1, 0.663 and 0.666, respectively. Besides, the activity, negative = inhibition in assay [11] (setting [17]) was 13.6% (inactive); in assay [11] (setting [18]), 4.13% (inactive).
In the case of `CN1C[C@H](C(=O)N[C@]2(C)O[C@@]3(O)[C@@H]4CCCN4C(=O)[C@H](Cc4ccccc4)N3C2=O)C=C2c3cccc4[nH]cc(c34)C[C@H]21`, the Potency in assay [11] (parasite line A) is 1.41 µM (active); in assay [11] (parasite line B), 1.58 µM (active); in assay [5] it was 0.891 µM (active); in assay [12], 0.0794 µM (active); in assay [6], 1 µM (active); in assay [7], 0.562 µM (active). The Potency is 3.16 µM (active) in assay [8], 0.708 µM (active) in assay [9] and 3.55 µM (active) in assay [10].
For the molecule `Cc1ncsc1CCCl`, the activity, negative = inhibition was 12% (inactive) in [11] (setting [17]) and 0.0082% (inactive) in assay [11] (setting [18]). Moreover, the Potency result in assay [5], in assay [12], in assay [6], in assay [7], in assay [8] and in assay [9] was “inactive” each time. For the same molecule, in assay [10], the Potency entry was “inactive”.

Values taken from PubChem BioAssay (NCATS).
